# This is a sample that favours compounds with a hit; in the whole collection about 7.4% have one here.
# FLuc counter: qHTS profiling assay for firefly luciferase inhibitor/activator using purifed enzyme and Km concentrations of substrates (counterscreen for miR-21 project). 6.9% of 360,000 active. purified FLuc, Km substrates, luminescence inhibition. Luciferin 4-monooxygenase (Photinus pyralis), P08659. Potency, µM (top dose mostly 57.5 µM), inactives show at the highest dose activity change, negative = inhibition, hits mostly inhibitors;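 note: plate controls were vehicle for no effect and reference inhibitor for full effect; nearly all actives have a fitted effect of over 55% in size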
# Target sequence (P08659 whole entry, looked up): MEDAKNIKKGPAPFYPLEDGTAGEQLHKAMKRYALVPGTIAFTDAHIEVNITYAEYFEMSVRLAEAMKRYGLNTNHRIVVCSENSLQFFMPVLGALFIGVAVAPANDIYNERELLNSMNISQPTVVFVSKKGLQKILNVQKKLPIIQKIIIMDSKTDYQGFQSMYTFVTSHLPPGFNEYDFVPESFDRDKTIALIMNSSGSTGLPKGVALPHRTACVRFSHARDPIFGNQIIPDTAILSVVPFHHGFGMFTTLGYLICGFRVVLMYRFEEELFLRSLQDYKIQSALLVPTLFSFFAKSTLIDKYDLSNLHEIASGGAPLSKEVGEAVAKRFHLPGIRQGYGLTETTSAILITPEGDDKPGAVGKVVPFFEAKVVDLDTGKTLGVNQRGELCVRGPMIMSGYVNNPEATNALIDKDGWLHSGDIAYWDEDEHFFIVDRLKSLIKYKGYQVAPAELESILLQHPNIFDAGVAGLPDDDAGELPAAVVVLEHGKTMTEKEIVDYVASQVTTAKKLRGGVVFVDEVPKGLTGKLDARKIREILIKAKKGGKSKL
#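 Biochemical qHTS of compounds, final roughly 60 µM downward over six points, against 10 nM purified firefly luciferase using Km concentrations of substrates (10 uM D-luciferin, 10 uM ATP) in Tris acetate pH 7.5 buffer; luminescence output.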
# ELG1 genotox: qHTS screen for small molecules that induce genotoxicity in human embryonic kidney (HEK293T) cells expressing luciferase-tagged ELG1 | HEK293T ELG1-luciferase reporter, luminescence, 16 h | Potency, µM (titrated, usually from 46 µM), without a hit: at the top dose activity change, positive = activation, actives largely listed as activators | 1.3% of 330,000 active | AID 504466, 2011; note: % of control where 0% means no effect; nearly all actives have a fitted effect of over 60% in size
#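 Quantitative HTS format in 1536-well plates. HEK293T ELG1-luciferase reporter cells receive test compound and are incubated 16 hr at 37 °C, 5% CO2; ONE-Glo added, 30 min room temperature, then luminescence read.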
# Rab9 prom act: qHTS Assay for Rab9 Promoter Activators | Huh7 Rab9 promoter-luciferase reporter, luminescence, 24 h | AID 485297, 2010 | Potency, µM (doses to about 9.22 µM), for the others: at the top dose activation, negative = inhibition, actives largely listed as activators | 2.8% of 320,000 active; note: % of control where 0% means no effect; nearly all actives have a fitted effect of over 60% in size
#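 Cells were plated at 1500 per well in reduced-serum medium with 10% FBS and left 2 h. Compound in DMSO was then added for 24 h at 37 °C. Reporter signal was read by luminescence after 10 min with luciferase detection reagent.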
# SMN2 splice up: qHTS Assay for Enhancers of SMN2 Splice Variant Expression | HEK293 SMN2-luciferase splicing reporter, luminescence, 30-36 h | Potency, µM (titrated, usually from 46.1 µM), for the others: top-dose activity change, positive = activation, most hits filed as activators | 2.8% of 210,000 active | AID 1458, 2008; note: % of control where 0% means no effect; nearly all actives have a fitted effect of over 55% in size
#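 HEK293 cells carry an SMN2 […]–luciferase reporter in which exon 7 inclusion puts luciferase in frame. Cells were plated 10-12 h before compound addition, then incubated 30-36 h at 37C. ONE-Glo luminescence was read; sodium butyrate at 4.5 mM final served as control.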
# NPC1 promoter act: qHTS Assay for NPC1 Promoter Activators; Huh7 NPC1 promoter luciferase reporter, 24 h; Potency, µM (highest dose often 9.22 µM), inactives show top-dose activation, most hits filed as activators; 2.4% of 320,000 active; note: % of control where 0% means no effect; nearly all actives have a fitted effect of over 60% in size
#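 Luciferase expression driven by the NPC1 promoter was measured in stably transfected Huh7 cells after a 24 h compound incubation, using a luciferase reagent and a luminescence read.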
# Active calls of the source: *; ? = inconclusive; . = no result given; [ ] = dose if it differs, or a comment. Calls come from the whole dose curve; as a rule, active = well fitted curve in the direction sought with a large enough effect; inconclusive = small, poorly fitted or top-dose-only effect, or another doubt; inactive = no such curve, though single readings can be large; an effect the other way counts as inactive or inconclusive. Potency is the fitted concentration of half-maximal effect.
SMILES,FLuc counter,ELG1 genotox,Rab9 prom act,SMN2 splice up,NPC1 promoter act
Cc1cc(N=Nc2ccccc2)c(NCC(O)C(O)C(O)CO)cc1C (centres undefined),?,7%,-4%,-41%,0%
Cc1noc(C)c1S(=O)(=O)N(C)C[C@H]1Oc2c(NC(=O)C3CCCCC3)cccc2C(=O)N([C@H](C)CO)C[C@@H]1C,.,3%,.,.,.
CCC1CCC(C(=O)NC(C(=O)Nc2ccc3c(c2)OCCO3)C(C)C)CC1 (centres undefined),?,16µM*,23%,11%,15%
CC1(C)CC(=O)c2sc(NC(=O)c3cccs3)nc2C1,0.76µM*,?,0.5µM*,2.2µM*,?
COc1cccc([C@@H]2Oc3ccc(OC)cc3C(=O)[C@H]2O)c1,-23%,7.3µM*,?,5µM*,?
Cc1cc(NC(=O)Cc2ccccc2)cc(-c2nc3ccccc3o2)c1O,-2%,.,.,7%,.
CC(=O)Nc1ccc(NC(=O)CSC2=NCCS2)cc1,0%,1%,-8%,-10%,2%
CC(C)c1ccc(NC(=S)N2CCCC2)cc1,24µM*,?,2.2µM*,.,2.5µM*
CCCc1ccc(C(=O)O/N=C(\N)c2ccccn2)cc1,0.067µM*,0.41µM*,-22%,.,-20%
O=C(CSc1nnc(NC(=O)c2ccccc2F)s1)NCc1ccco1,8.5µM*,16µM*,4µM*,.,3.5µM*
CC(C)NC(=S)N/N=C1\CCCc2ccccc21,-1%,0%,-3%,6%,-1%
O=C(CN1C(=O)NC(Cc2c[nH]c3ccccc23)C1=O)Nc1ccc(F)cc1F (centres undefined),.,1%,.,.,.
COc1cc(C)ccc1OCCCCOc1ccccc1C(C)=O,?,6%,-5%,-45%,1%
CN1CCN(NC(=O)c2cc(-c3cccc(Cl)c3)nc3ccccc23)CC1,-2%,13%,1%,-39%,-5%
COc1ccc(-c2nc3cc(NC(=S)NC(=O)Cc4ccccc4)ccc3o2)cc1,-12%,?,?,14%[1.84 µM],?
Cc1cccc(NC(=O)C2C3C=CC(C4CC34)C2C(=O)O)c1 (centres undefined),17µM*,6%,0%,-29%,-1%
Clc1ccc(Cn2cccn2)cn1,-2%,1%,1%,.,-7%
CC(=O)c1ccc(NC(=O)c2ccn(C(=O)OCC(C)C)n2)cc1,19µM*,?,?,10µM*,4µM*
Cc1csc(NC(=O)C2CCCO2)n1 (centres undefined),1%,1%,-2%,?,-1%
COc1nc(NCCO)nc(Nc2ccccc2F)n1,-20%,?,?,.,?
O=C(Nc1nc2ccc(F)cc2s1)c1cccs1,2.4µM*,?,1.1µM*,3.2µM*,3.2µM*
CSc1ccc(/C=C/c2ccc3cccc(O)c3n2)cc1,2.4µM*,?,1.3µM*,13µM*,3.2µM*
COc1ccccc1C(=O)NNC1=NS(=O)(=O)c2ccccc21,?,0%,3%,.,1%
O=C(COC(=O)c1ccc(Cl)nc1)c1ccc2c(c1)OCCO2,0.76µM*,?,1.6µM*,-3%,4µM*
COc1ccccc1-c1ccc(SCc2ccc(C)cc2)nn1,15µM*,9%,9%,-2%,5%
SMILES,FLuc counter,ELG1 genotox,Rab9 prom act,SMN2 splice up,NPC1 promoter act
COC(=O)c1ccc(CN2CCN(CC=C(C)C)C(CCO)C2)cc1 (centres undefined),17µM*,2%,-2%,.,-1%
CCOC(=O)c1sc(-c2ccc(OC)cc2)cc1N,?,?,1.3µM*,.,2.2µM*
c1ccc(-c2nn[nH]n2)nc1,-1%,0%,5%,.,-2%
Cc1c(-c2ccc(Cl)cc2)c(=O)oc2ccc(OC(=O)N3CCOCC3)cc12,-7%,.,.,.,.
COc1cc(C=O)ccc1OCCSc1ccc(C)cc1,?,16µM*,8%,14%,12%
COc1ccc(-c2ccc3c(c2)S(=O)(=O)c2cccc(C(=O)N4CCN(c5c(Cl)cncc5Cl)CC4)c2C3=O)cc1OC,.,-5%,.,.,.
